Source: PubChem BioAssay (NCI)
About 83,000 compounds went through this panel and 20% of them were active in at least one assay; those are over-represented in the sample as a whole.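 Activity criterion: percent growth below 10, measured after cells in 96-well plates were exposed to a single compound concentration for 48 hours.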 A number with no mark means an inactive call. The source made the active and inactive calls.

What was measured:
Assay in all cases: NCI-60 one-dose screen, 48 h (100 = growth as untreated, 0 = no growth, -100 = all killed)
Conditions in all cases: 10 µM unless noted
[1] = tested on: HCT-15 colon
[2] = tested on: HT29 colon
[3] = tested on: SNB-75 CNS
[4] = tested on: SNB-19 CNS
[5] = tested on: U251 CNS
[6] = tested on: PC-3 prostate
[7] = tested on: SK-MEL-5 melanoma
[8] = tested on: UACC-62 melanoma
[9] = tested on: LOX IMVI melanoma
[10] = tested on: SK-MEL-28 melanoma

`Cn1cc(-c2nn3cc(-c4cccnc4)nc3s2)c2cc(F)ccc21` was tested, and the growth [1] was 60%, the growth [2] was 67.1% and the growth [3] was 86.9%. For the same compound, the growth [4] was 84.7%, the growth [5] was 96.8% and the growth [6] was 79.4%. For the same compound, the growth [7] was 94.3%, the growth [8] was 62.2% and the growth [9] was 85.7%. The growth [10] was 81.7%.

`COc1ccc(/C=C/C(=O)c2nnn(-c3ccc(Br)cc3)c2C)cc1OC` showed a growth [1] of 60.7%, a growth [2] of 62.2% and a growth [3] of 81.6%. It also gave a growth [4] of 78.9%, a growth [5] of 86.8% and a growth [6] of 75.3%. For the same compound, the growth [7] was 63.9%, the growth [8] was 62% and the growth [9] was 43.5%. For the same compound, the growth [10] was 96.5%.

With `CS(=O)c1nccc(-c2c(-c3ccc(F)c(OCCc4ccccc4)c3)nc3sccn23)n1` (stereo not given) the growth [1] was 65.4%, the growth [2] was 59.9% and the growth [3] was 106%. The growth [4] was 86.6%, the growth [5] was 106% and the growth [6] was 64.6%. It also gave a growth [7] of 100%, a growth [8] of 93.8% and a growth [9] of 72.1%. For the same compound, the growth [10] was 87.8%.

For `CN1C(=O)N(C)C2C1NN=c1s/c(=C\c3ccccn3)c(=O)n12` (stereo not given), the growth [1] was 79.4%, the growth [2] was 102% and the growth [3] was 93%. For the same compound, the growth [4] was 96.8%, the growth [5] was 101% and the growth [6] was 94.8%. It also gave a growth [7] of 102%, a growth [8] of 90.6% and a growth [9] of 100%. The growth [10] was 107%.

`Nc1nc(-c2cccc([N+](=O)[O-])c2)c(N=Nc2cccc(Cl)c2)s1` showed a growth [1] of 16.3%, a growth [2] of 40.7% and a growth [3] of 40.3%. The growth [4] was 73.9%, the growth [5] was 44.3% and the growth [6] was 37.6%. For the same compound, the growth [7] was 39.9%, the growth [8] was 32.9% and the growth [9] was 24.5%. It also gave a growth [10] of 75.6%.

`COc1cc2c3c(n(CCCN4CCC[C@H]4C(N)=O)c(=O)c2cc1OC)-c1cc2c(cc1C3=O)OCO2` was tested, and the growth [1] was 11.9%, the growth [2] was 6.94% (active) and the growth [3] was 12%. The growth [4] was 21.2%, the growth [5] was -21.6% (active) and the growth [6] was 39.7%. For the same compound, the growth [7] was -46.1% (active), the growth [8] was -43.5% (active) and the growth [9] was -28.3% (active). It also gave a growth [10] of 52.1%.

In the case of `O=S(=O)(Nc1cc(Cl)c(F)c(Cl)c1)c1ccc(-c2cnc(C3CC3)o2)cc1`, the growth [1] is reported as 35.2%, the growth [2] is reported as 13.4% and the growth [3] is reported as -4.2% (active). It also gave a growth [4] of 44.3%, a growth [5] of 30.4% and a growth [6] of 25.2%. For the same compound, the growth [7] was 28.8%, the growth [8] was 42.6% and the growth [9] was 43.2%. It also gave a growth [10] of 66.7%.

`O=C(N/N=C\c1ccc(Cl)cc1)c1ccc2nc(-c3ccc(Br)cc3)[nH]c2c1` was tested, and the growth [1] was -25.2% (active), the growth [2] was -52% (active) and the growth [3] was 49.9%. The growth [4] was 5.18% (active), the growth [5] was -70.6% (active) and the growth [6] was -23.7% (active). The growth [7] was 22.2%, the growth [8] was 8.2% (active) and the growth [9] was -80.5% (active). The growth [10] was -14.7% (active).

Compound `O=C(NNc1nc2cc(F)cc(F)c2n2cccc12)c1ccncn1` has a growth [1] of 25.3%, a growth [2] of 23.8% and a growth [3] of 19.3%. The growth [4] was 21.9%, the growth [5] was 9.14% (active) and the growth [6] was 33.6%. For the same compound, the growth [7] was -4.3% (active), the growth [8] was 3.64% (active) and the growth [9] was 6.37% (active). It also gave a growth [10] of 22.9%.

`C#CCOc1ccc(/C=N/Nc2nc(-c3cc(Cl)ccc3Cl)cs2)cc1` showed a growth [1] of 81.7%, a growth [2] of 110% and a growth [3] of 77.3%. The growth [4] was 104%, the growth [5] was 98.6% and the growth [6] was 87.1%. For the same compound, the growth [7] was 97.8%, the growth [8] was 80.3% and the growth [9] was 97.7%. It also gave a growth [10] of 110%.

For `CC1CCc2c(sc3nc(SCC(=O)N/N=C/c4ccc(Cl)cc4)n(-c4ccccc4)c(=O)c23)C1` (stereo not given), the growth [1] was 96.3%, the growth [2] was 107% and the growth [3] was 98.5%. The growth [4] was 81.6%, the growth [5] was 93.9% and the growth [6] was 95.3%. The growth [7] was 104%, the growth [8] was 92.8% and the growth [9] was 84.1%. The growth [10] was 102%.

`C=CCn1c(SCC(=O)Nc2cccc(C(=O)/C=C/c3ccc(OC)c(OC)c3)c2)nc2ccccc2c1=O` was tested, and the growth [1] was 72.4%, the growth [2] was 95% and the growth [3] was 83.7%. For the same compound, the growth [4] was 77.2%, the growth [5] was 76.6% and the growth [6] was 79.7%. For the same compound, the growth [7] was 97.6%, the growth [8] was 74.9% and the growth [9] was 79.5%. The growth [10] was 102%.

With `Cc1ccc(-n2cc(/C=C/C(=O)c3ccc(S(C)(=O)=O)cc3)c(-c3ccc(S(C)(=O)=O)cc3)n2)cc1` the growth [1] was 37.6%, the growth [2] was 70.5% and the growth [3] was 102%. It also gave a growth [4] of 89.8%, a growth [5] of 95.6% and a growth [6] of 86.6%. The growth [7] was 94.4%, the growth [8] was 78.1% and the growth [9] was 74.5%. The growth [10] was 92.9%.

`C=CCn1c(SCC(=O)Nc2cccc(C(=O)/C=C/c3ccccc3Cl)c2)nc2ccccc2c1=O` was tested, and the growth [1] was 75.4%, the growth [2] was 75% and the growth [3] was 70.9%. It also gave a growth [4] of 78.5%, a growth [5] of 81.8% and a growth [6] of 82.8%. The growth [7] was 98.8%, the growth [8] was 83.4% and the growth [9] was 79.5%. It also gave a growth [10] of 92.3%.

`NS(=O)(=O)c1ccc(-n2cc(CC=O)nn2)cc1` gave a growth [1] of 99.8%, a growth [2] of 101% and a growth [3] of 90.1%. It also gave a growth [4] of 102%, a growth [5] of 102% and a growth [6] of 100%. The growth [7] was 100%, the growth [8] was 95.7% and the growth [9] was 98.9%. The growth [10] was 114%.

In the case of `CC(=O)Nc1cccc(-n2cnc3cc(-c4ccc(O)cc4)ccc32)c1`, the growth [1] is reported as 24.8%, the growth [2] is reported as 28.2% and the growth [3] is reported as -31.7% (active). For the same compound, the growth [4] was 33.4%, the growth [5] was 23.1% and the growth [6] was 35.7%. The growth [7] was 28.3%, the growth [8] was 36.5% and the growth [9] was 36.6%. The growth [10] was 78%.

In the case of `O=C(Nc1ccc(-c2nc(-c3cccc(O)c3)c(-c3ccnc(Br)c3)[nH]2)cc1)c1ccccc1`, the growth [1] is reported as 7.12% (active), the growth [2] is reported as 12.2% and the growth [3] is reported as -2.13% (active). The growth [4] was 23.3%, the growth [5] was 20.8% and the growth [6] was 6.14% (active). For the same compound, the growth [7] was -67% (active), the growth [8] was 22.1% and the growth [9] was 3.27% (active). It also gave a growth [10] of 34.2%.

For `Cc1cc(=O)n2nc(-c3cn(C)c4ccc(Cl)cc34)sc2n1`, the growth [1] was 86.4%, the growth [2] was 104% and the growth [3] was 97%. It also gave a growth [4] of 96.6%, a growth [5] of 98.5% and a growth [6] of 86.2%. The growth [7] was 88.8%, the growth [8] was 86.8% and the growth [9] was 85.4%. For the same compound, the growth [10] was 100%.

`O=C1c2c(c3c4cc(O)ccc4oc3c3[nH]c4ccccc4c23)C(=O)N1O` was tested, and the growth [1] was 15.2%, the growth [2] was -64.6% (active) and the growth [3] was -8.52% (active). For the same compound, the growth [4] was 16.4%, the growth [5] was -3.58% (active) and the growth [6] was 12.8%. For the same compound, the growth [7] was -76.1% (active), the growth [8] was -53.6% (active) and the growth [9] was -67.8% (active). For the same compound, the growth [10] was 19.4%.

`COc1ccc(-c2cc(-c3cccc4ccccc34)n3c(n2)nc2ccccc23)cc1OC` showed a growth [1] of 27.4%, a growth [2] of 21.5% and a growth [3] of 40.7%. The growth [4] was 16.7%, the growth [5] was 20.4% and the growth [6] was 30.8%. For the same compound, the growth [7] was 17.9%, the growth [8] was 20% and the growth [9] was 30.9%. It also gave a growth [10] of 51.5%.

With `CCOC(=O)c1nn(-c2ccccc2)c(=O)c2c(N)c(C#N)c(-c3cccs3)cc12` the growth [1] was 87.6%, the growth [2] was 61.9% and the growth [3] was -8.81% (active). For the same compound, the growth [4] was 70.5%, the growth [5] was 77.3% and the growth [6] was 79.9%. It also gave a growth [7] of 96.4%, a growth [8] of 85.8% and a growth [9] of 73%. For the same compound, the growth [10] was 99.9%.

`COc1ccc(Cn2cc3c(c2-c2ccccc2)CCCc2cnoc2-3)cc1` showed a growth [1] of 32.5%, a growth [2] of 20.4% and a growth [3] of 51.2%. For the same compound, the growth [4] was 61%, the growth [5] was 57.7% and the growth [6] was 60%. For the same compound, the growth [7] was 50.1%, the growth [8] was 42.7% and the growth [9] was 53.5%. The growth [10] was 62%.

In the case of `CCN1C(=O)N(CC)C2SC(N/N=C/c3ccc(OC)cc3)=NC21` (stereo not given), the growth [1] is reported as 12%, the growth [2] is reported as 15.1% and the growth [3] is reported as 27.3%. It also gave a growth [4] of 23%, a growth [5] of 24.5% and a growth [6] of 28.9%. The growth [7] was -0.548% (active), the growth [8] was 38.4% and the growth [9] was 3.58% (active). For the same compound, the growth [10] was 60.2%.
